{"source": "PubChem BioAssay (NCATS)", "note": "Results filed as inconclusive are left out. A call without a number means that no potency is given here. Calls of active or inactive are those of the source. Calls come from the whole dose curve; as a rule, active = well fitted curve in the direction sought with a large enough effect; inconclusive = small, poorly fitted or top-dose-only effect, or another doubt; inactive = no such curve, though single readings can be large or run the other way."}
{"target": "Metallo-beta-lactamase type 2 (Klebsiella pneumoniae) (UniProt C7C422)", "sequence (C7C422 whole entry, looked up)": "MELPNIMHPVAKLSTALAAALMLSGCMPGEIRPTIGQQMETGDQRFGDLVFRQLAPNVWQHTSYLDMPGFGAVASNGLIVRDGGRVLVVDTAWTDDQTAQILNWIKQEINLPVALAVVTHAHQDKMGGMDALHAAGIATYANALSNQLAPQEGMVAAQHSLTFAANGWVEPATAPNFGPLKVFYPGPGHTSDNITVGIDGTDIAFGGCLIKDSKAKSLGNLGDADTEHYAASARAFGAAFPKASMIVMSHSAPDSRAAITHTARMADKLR", "assay": "qHTS to identify inhibitors of the New Delhi Metallo-beta-lactamase (NDM): assay validation screen against the NCATS LOPAC Collection (AID 1794843);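 note: nitrocefin turnover by NDM-1 measured as 485 nm absorbance at plateau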", "conditions": "NDM-1 enzyme, nitrocefin hydrolysis, absorbance 485 nm; series mostly up to 38.4 µM", "procedure,_shortened": "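Enzyme 2 nM final, 50 mM HEPES pH 7.0, 1 uM ZnSO4, 0.01% Tween20; cpds in DMSO, preincub w/ enzyme; + nitrocefin (50 uM stock); A485 at plateau; no-enzyme column as blank.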"}
{"smiles": "CC(N)(Cc1ccc(O)cc1)C(=O)O", "note": "(stereo unspecified)", "Potency": "inactive"}
{"smiles": "Nc1ccc(-c2nc3ccc(-c4nc5ccc(N)cc5[nH]4)cc3[nH]2)cc1", "Potency": "inactive"}
{"smiles": "c1ccc2c(c1)CCC[C@H]2Nc1nc2ccccc2[nH]1", "Potency": "inactive"}
{"smiles": "N[C@@H](CCCC(=O)O)C(=O)O", "Potency": "inactive"}
{"smiles": "CC1C(=O)N(C)C(=O)c2nc[nH]c21", "note": "(stereo unspecified)", "Potency": "inactive"}
{"smiles": "c1ccc2c(c1)CC(N1CCN(c3cccc4c3OCCO4)CC1)C2", "Potency": "inactive"}
{"smiles": "N[C@H](C(=O)O)[C@H]1C[C@@H]1C(=O)O", "Potency": "inactive"}
{"smiles": "COC(=O)C(N)Cc1ccc(Cl)cc1", "note": "(stereo unspecified)", "Potency": "inactive"}
{"smiles": "CCCCCCC/C=C\\CCCCCCCCC(=O)O", "Potency": "inactive"}
{"smiles": "COc1cc2c(CCNC(C)=O)c[nH]c2cc1O", "Potency": "inactive"}
{"smiles": "CCN(c1nc(N)c(C(=O)N=C(N)N)nc1Cl)C(C)C", "Potency": "inactive"}
{"smiles": "O=C(c1ccc2c(c1)OCCO2)N1CCCCC1", "Potency": "inactive"}
{"smiles": "OC[C@H]1O[C@@H](n2cnc3cncnc32)[C@H](O)[C@@H]1O", "Potency": "inactive"}
{"smiles": "C[C@H]1CC2C3CCC4=CC(=O)C=C[C@]4(C)[C@@]3(Cl)[C@@H](O)C[C@]2(C)[C@@]1(O)C(=O)CO", "note": "(stereo partly specified)", "Potency": "inactive"}
{"smiles": "NOCC(=O)O", "Potency": "inactive"}
{"smiles": "N=C(N)c1ccccc1", "Potency": "inactive"}
